Source: PubChem (several laboratories)
ADAM10 inh = human ADAM10 inhibitors, primary screen, biochemical, QFRET, HTS | Disintegrin and metalloproteinase domain-containing protein 10 (Homo sapiens), O14672 | recombinant ADAM10, EDANS/DABCYL FRET peptide cleavage, 3 h | 370,000 compounds, 0.62% hits | AID 720582, 2013 | inhibition, % at 7 µM;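 active = inhibition above a per-campaign cutoff equal to the mean of compounds falling between control-based bounds plus 3 SD, cut at about 20% in these data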
GC-B act = human GC-B receptor activators, primary screen, HEK293 GC-B cells, cGMP TR-FRET, EC30 CNP | 370,000 compounds, 0.11% hits | AID 1920062, 2024 | Atrial natriuretic peptide receptor 2 (Homo sapiens), P20594 | activation, % at 10 µM | 0% at EC30 CNP, 100% saturating CNP;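 active = activation at 10 µM reaching about 35% in either raw or pattern-adjusted values, limit read from the data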
ADAM17 inh = ADAM17 inhibitors, primary screen, biochemical, QFRET; AID 720648, 2013; 370,000 compounds, 0.83% hits; Disintegrin and metalloproteinase domain-containing protein 17 (Homo sapiens), P78536; inhibition, % at 6.95 µM; recombinant ADAM17, EDANS/DABCYL FRET peptide cleavage;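 active = inhibition above the mean of compounds lying between control limits plus 3 SD, set per campaign, cut at about 8.5% in these data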
Target sequence (P78536 215-824 limits assumed): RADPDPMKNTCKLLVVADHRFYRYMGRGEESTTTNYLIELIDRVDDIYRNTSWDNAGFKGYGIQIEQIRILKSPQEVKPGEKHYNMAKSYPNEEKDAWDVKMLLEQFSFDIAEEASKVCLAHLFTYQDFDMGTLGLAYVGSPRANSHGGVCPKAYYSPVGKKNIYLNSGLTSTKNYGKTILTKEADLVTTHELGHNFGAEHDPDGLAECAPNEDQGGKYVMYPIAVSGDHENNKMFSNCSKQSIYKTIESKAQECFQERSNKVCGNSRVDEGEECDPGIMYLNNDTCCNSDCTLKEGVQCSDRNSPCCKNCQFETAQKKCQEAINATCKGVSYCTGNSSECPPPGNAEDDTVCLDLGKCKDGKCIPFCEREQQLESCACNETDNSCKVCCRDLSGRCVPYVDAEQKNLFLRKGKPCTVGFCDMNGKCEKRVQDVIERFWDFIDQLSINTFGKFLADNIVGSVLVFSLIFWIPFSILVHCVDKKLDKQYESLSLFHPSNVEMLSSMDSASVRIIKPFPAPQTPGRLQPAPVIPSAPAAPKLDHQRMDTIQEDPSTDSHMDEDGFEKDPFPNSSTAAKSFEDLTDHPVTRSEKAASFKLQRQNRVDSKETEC
proKLK7 act = proKLK7 zymogen activators, primary screen, biochemical, fluorescence intensity; AID 652039, 2013; activation, % at 7 µM; Kallikrein-7 (Homo sapiens), P49862; 370,000 compounds, 0.9% hits; purified proKLK7, EDANS-DABCYL substrate fluorescence; 100% is mature enzyme control, 0% vehicle;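 active = activation above the mean of all tested compounds plus 3 SD, computed per campaign excluding outliers beyond control limits, cut at about 13% in these data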
GC-A act = GC-A stimulated cGMP production enhancers – HEK293 GC-A cells, cGMP TR-FRET, EC30 ANP, primary screen. AID 1671463, 2021. 0% at EC30 ANP, 100% saturating ANP. 370,000 compounds, 0.14% hits. Atrial natriuretic peptide receptor 1 (Homo sapiens), P16066. activation, % at 10 µM; in the data active = activation above about 40%
ADAM10 confirm = human ADAM10 inhibitors, confirmation, biochemical, QFRET, triplicate. shares compounds with ADAM10 inh. inhibition, % at 6.95 µM. 2,100 compounds, 1% hits. ADAM10 QFRET peptide cleavage, EDANS fluorescence. AID 743208, 2013;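 active = inhibition above about 20% chosen separately for each screening run, limit read from the data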
ADAM17 ctr = ADAM17 inhibitors, counter-screen for ADAM10 exosite inhibitor project, biochemical, QFRET, high throughput; 2,100 compounds, 0.5% hits; AID 743214, 2013; inhibition, % at 6.95 µM; ADAM17 QFRET peptide cleavage, EDANS fluorescence; shares compounds with ADAM10 inh;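 active = mean triplicate inhibition above the solvent-only control wells' mean plus 3 SD, cut at about 12% in these data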
ADAM10 counter = ADAM10 inhibitors, counter-screen for ADAM17 exosite inhibitor project, biochemical, FRET, human ADAM10; shares compounds with ADAM17 inh; 2,900 compounds, 47% hits; inhibition, % at 6.95 µM; recombinant ADAM10, EDANS/DABCYL FRET peptide cleavage, 3 h;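 active = mean inhibition over the triplicate runs exceeds the activity threshold set in the earlier primary screen, cut at about 20% in these data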
ADAM17 confirm = ADAM17 inhibitors, hit retest, confirmation, biochemical, QFRET peptide cleavage. AID 743257, 2014. recombinant ADAM17, EDANS/DABCYL QFRET peptide cleavage. shares compounds with ADAM17 inh. inhibition, % at 6.95 µM. 2,900 compounds, 65% hits;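 active = mean inhibition across replicates above the hit cutoff set in the primary screen, cut at about 8.5% in these data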
Large screens that a line does not name were inactive (follow-up assays come after a bar, where shown). Only some compounds are listed: those with a hit (about 2.2% of all), similar ones and a draw of the others.

CCOc1ccc(C(Nc2cccnc2)c2cc(Cl)c3cccnc3c2O)cc1 (stereo not given)	ADAM10 inh 22, ADAM17 inh 15 | ADAM10 confirm 45 | ADAM17 ctr 15 | ADAM10 counter 49 | ADAM17 confirm 28
COc1ccc(NC(=O)CCC(=O)Nc2nnc(C(C)C)s2)cc1Cl	none
CSc1cccc(NC(=O)CCCOc2ccc(Cl)cc2C)c1	ADAM10 inh 31, ADAM17 inh 19 | ADAM10 confirm inactive | ADAM17 ctr inactive | ADAM10 counter 38 | ADAM17 confirm 19
O=C(c1cccs1)N1CCc2c([nH]c3ccccc23)C1c1ccc(Cl)cc1 (stereo not given)	ADAM10 inh 31, ADAM17 inh 19 | ADAM10 confirm inactive | ADAM17 ctr inactive | ADAM10 counter inactive | ADAM17 confirm 11
CSc1ncnc2[nH]ncc12	none
COc1cc(C(C)=O)ccc1Oc1ncnc2c1cnn2-c1cccc(Cl)c1	none
CN1CCN(Cc2cc(=O)oc3ccc(Cl)cc23)CC1	none
CC(C)(C)c1ccc(-c2cc(-c3ccccc3O)[nH]n2)cc1	ADAM10 inh 34, ADAM17 inh 17 | ADAM10 confirm inactive | ADAM17 ctr inactive | ADAM10 counter 22 | ADAM17 confirm 11
OC(c1ccc(F)c(F)c1)c1nc(-c2ccc(F)c(Cl)c2)cs1 (stereo not given)	ADAM10 inh 22, ADAM17 inh 8.9 | ADAM10 confirm inactive | ADAM17 ctr inactive | ADAM10 counter 36 | ADAM17 confirm 16
COc1cccc(NC(=O)C(Sc2nnc(-c3ccncc3)n2-c2ccc(Cl)cc2)c2ccccc2)c1 (stereo not given)	ADAM10 inh 38, ADAM17 inh 14 | ADAM10 confirm inactive | ADAM17 ctr inactive | ADAM10 counter 30 | ADAM17 confirm 16
CC(C)(C)c1ccc(-c2nnc(SCC(=O)Nc3ccc(S(=O)(=O)Nc4nccs4)cc3)n2-c2ccc(Cl)cc2)cc1	ADAM10 inh 27, ADAM17 inh 13 | ADAM10 confirm inactive | ADAM17 ctr inactive | ADAM10 counter 27 | ADAM17 confirm 16
C[C@H](NC(=O)c1nc[nH]c1C(=O)N[C@@H](CCCCNC(=O)OC(C)(C)C)C(=O)OC(C)(C)C)c1ccccc1	ADAM10 inh 21, ADAM17 inh 12 | ADAM10 confirm inactive | ADAM17 ctr inactive | ADAM10 counter 29 | ADAM17 confirm 18
CC(C)(C)c1ccc(-c2nnc(SCC(=O)Nc3cccc4ccccc34)n2Cc2ccco2)cc1	ADAM10 inh 20, ADAM17 inh 9.2 | ADAM10 confirm inactive | ADAM17 ctr inactive | ADAM10 counter 36 | ADAM17 confirm 17
COC(=O)c1cn(-c2ccc3c(c2)[C@@]2(CC(=O)N(C)C2c2ccccc2)C(=O)N3CC(C)C)nn1 (stereo not given in full)	none
